# According to PubChem BioAssay AID1159580 (chemical genetic matrix, 2015):
# In all, about 5,500 compounds went through this assay and about 2,000 (36%) were called active. Inconclusive results (about 18%) are left out. Some of the results follow. Values without a mark were called inactive. Rule as the data show it: active = normalized growth mostly below about 0.91 (no sharp cut-off); inconclusive = no clear call, values can overlap the other calls; inactive = mostly above about 0.92.
# Assay: chemical genetic growth profiling, strain panel (AID 1159580);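 also: tested at 20 µM; growth read once vehicle control cultures reached saturation at 30 °C; 1 = growth at the plate median or of vehicle wells; lower values mean less growth of the strain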
# Settings: S. cerevisiae deletion strains, growth OD
smiles,measurement,setting,value
CC(=O)OC1CC23CC24CCC(OC2OCC(O)C(O)C2O)C(C)(C)C4CCC3C2(C)CC3OC4(CC(C)C3C12C)OC(O)C1(C)OC41 (centres undefined),normalized growth,"locus YAL021C, strain ccr4, stronger effect = lower value",0.995
same,normalized growth,"locus YAL026C, strain drs2, stronger effect = lower value",1.01
same,normalized growth,"locus YAL030W, strain snc1, stronger effect = lower value",1
same,normalized growth,"locus YBL061C, strain skt5, stronger effect = lower value",1.01
same,normalized growth,"locus YBR009C, strain hhf1, stronger effect = lower value",0.988
same,normalized growth,"locus YBR023C, strain chs3, stronger effect = lower value",1
same,normalized growth,"locus YBR171W, strain sec66, stronger effect = lower value",1.02
same,normalized growth,"locus YBR231C, strain swc5, stronger effect = lower value",1.03
same,normalized growth,"locus YBR279W, strain paf1, stronger effect = lower value",1
same,normalized growth,"locus YCL011C, strain gbp2, stronger effect = lower value",1.01
same,normalized growth,"locus YCL016C, strain dcc1, stronger effect = lower value",0.998
same,normalized growth,"locus YCL069W, strain vba3, stronger effect = lower value",1.01
same,normalized growth,"locus YCR088W, strain abp1, stronger effect = lower value",1.01
same,normalized growth,"locus YDL005C, strain med2, stronger effect = lower value",1.02
same,normalized growth,"locus YDL040C, strain nat1, stronger effect = lower value",1
same,normalized growth,"locus YDR001C, strain nth1, stronger effect = lower value",1
same,normalized growth,"locus YDR069C, strain doa4, stronger effect = lower value",1.01
same,normalized growth,"locus YDR137W, strain rgp1, stronger effect = lower value",0.99
same,normalized growth,"locus YDR159W, strain sac3, stronger effect = lower value",1.04
same,normalized growth,"locus YDR195W, strain ref2",1
same,normalized growth,"locus YDR297W, strain sur2, stronger effect = lower value",1.01
same,normalized growth,"locus YDR334W, strain swr1, stronger effect = lower value",1.01
same,normalized growth,"locus YDR335W, strain msn5, stronger effect = lower value",1.01
same,normalized growth,"locus YDR392W, strain spt3, stronger effect = lower value",0.936
same,normalized growth,"locus YEL003W, strain gim4, stronger effect = lower value",1.01
same,normalized growth,"locus YEL037C, strain rad23, stronger effect = lower value",1
same,normalized growth,"locus YEL061C, strain CIN8 (second series), stronger effect = lower value",1.01
same,normalized growth,"locus YER015W, strain faa2, stronger effect = lower value",1.02
same,normalized growth,"locus YER016W, strain bim1, stronger effect = lower value",1.01
same,normalized growth,"locus YER111C, strain swi4, stronger effect = lower value",0.999
same,normalized growth,"locus YER155C, strain BEM2 (second series), stronger effect = lower value",1.07
same,normalized growth,"locus YFR010W, strain ubp6, stronger effect = lower value",1.03
same,normalized growth,"locus YGL167C, strain pmr1, stronger effect = lower value",0.996
same,normalized growth,"locus YGL173C, strain kem1, stronger effect = lower value",1.01
same,normalized growth,"locus YGL227W, strain vid30, stronger effect = lower value",1.01
same,normalized growth,"locus YGL240W, strain doc1, stronger effect = lower value",1.04
same,normalized growth,"locus YGL253W, strain hxk2, stronger effect = lower value",1
same,normalized growth,"locus YHR013C, strain ard1, stronger effect = lower value",0.998
same,normalized growth,"locus YHR027C, strain rpn1, stronger effect = lower value",1
same,normalized growth,"locus YHR142W, strain chs7, stronger effect = lower value",0.978
same,normalized growth,"locus YJL092W, strain hpr5, stronger effect = lower value",1.02
same,normalized growth,"locus YJL095W, strain BCK1 (second series), stronger effect = lower value",1.01
same,normalized growth,"locus YJL115W, strain asf1, stronger effect = lower value",1.01
same,normalized growth,"locus YJL129C, strain trk1, stronger effect = lower value",1
same,normalized growth,"locus YJL154C, strain vps35, stronger effect = lower value",1.01
same,normalized growth,"locus YJL164C, strain tpk1, stronger effect = lower value",0.972
same,normalized growth,"locus YJL166W, strain qcr8, stronger effect = lower value",1.01
same,normalized growth,"locus YJL187C, strain SWE1, stronger effect = lower value",0.996
same,normalized growth,"locus YKL160W, strain elf1, stronger effect = lower value",0.998
same,normalized growth,"locus YKR026C, strain gcn3, stronger effect = lower value",1.01
same,normalized growth,"locus YKR091W, strain srl3, stronger effect = lower value",1
same,normalized growth,"locus YLL001W, strain dnm1, stronger effect = lower value",1.01
same,normalized growth,"locus YLL026W, stronger effect = lower value",1.02
same,normalized growth,"locus YLL041C, strain sdh2, stronger effect = lower value",0.997
same,normalized growth,"locus YLR027C, strain aat2, stronger effect = lower value",0.997
same,normalized growth,"locus YLR221C, strain rsa3, stronger effect = lower value",1.04
same,normalized growth,"locus YLR258W, strain gsy2, stronger effect = lower value",1
same,normalized growth,"locus YLR262C, strain YPT6 (second series), stronger effect = lower value",1.02
same,normalized growth,"locus YLR320W, strain mms22, stronger effect = lower value",1.04
same,normalized growth,"locus YLR342W, strain FKS1, stronger effect = lower value",1
same,normalized growth,"locus YLR357W, strain rsc2, stronger effect = lower value",1.05
same,normalized growth,"locus YLR370C, strain arc18, stronger effect = lower value",1.01
same,normalized growth,"locus YLR384C, strain iki3, stronger effect = lower value",0.998
same,normalized growth,"locus YML120C, strain ndi1, stronger effect = lower value",0.98
same,normalized growth,"locus YMR058W, strain fet3, stronger effect = lower value",1.03
same,normalized growth,"locus YMR125W, strain sto1, stronger effect = lower value",0.985
same,normalized growth,"locus YMR129W, stronger effect = lower value",1
same,normalized growth,"locus YMR205C, strain PFK2, stronger effect = lower value",0.994
same,normalized growth,"locus YMR231W, strain pep5, stronger effect = lower value",1.01
same,normalized growth,"locus YNL071W, strain lat1, stronger effect = lower value",0.999
same,normalized growth,"locus YNL209W, strain ssb2, stronger effect = lower value",0.987
same,normalized growth,"locus YNL248C, strain rpa49, stronger effect = lower value",1.07
same,normalized growth,"locus YNL322C, strain KRE1 (second series), stronger effect = lower value",1.01
same,normalized growth,"locus YNR049C, strain mso1, stronger effect = lower value",1.02
same,normalized growth,"locus YOR001W, strain rrp6, stronger effect = lower value",1.04
same,normalized growth,"locus YOR070C, strain gyp1, stronger effect = lower value",1.02
same,normalized growth,"locus YOR080W, strain dia2, stronger effect = lower value",1
same,normalized growth,"locus YOR083W, strain WHI5, stronger effect = lower value",0.993
same,normalized growth,"locus YOR106W, strain vam3, stronger effect = lower value",0.975
same,normalized growth,"locus YOR265W, strain rbl2, stronger effect = lower value",1
same,normalized growth,"locus YOR270C, strain vph1, stronger effect = lower value",0.906
same,normalized growth,"locus YOR290C, strain snf2, stronger effect = lower value",0.959
same,normalized growth,"locus YPL051W, strain arl3, stronger effect = lower value",1.03
same,normalized growth,"locus YPL078C, strain atp4, stronger effect = lower value",0.963
same,normalized growth,"locus YPL106C, strain sse1, stronger effect = lower value",1.02
same,normalized growth,"locus YPL240C, strain hsp82, stronger effect = lower value",1.02
C=CC(C)(C)c1c2c(c(O)c3c(=O)c4ccc(O)c(O)c4oc13)C=CC(C)(C)O2,normalized growth,"locus YBR021W, strain FUR4, stronger effect = lower value",0.893
same,normalized growth,"locus YBR229C, strain ROT2, stronger effect = lower value",1
same,normalized growth,"locus YCL029C, strain bik1, stronger effect = lower value",0.992
same,normalized growth,"locus YDL035C, strain GPR1, stronger effect = lower value",0.601 (active)
same,normalized growth,"locus YDL074C, strain BRE1, stronger effect = lower value",0.615 (active)
same,normalized growth,"locus YDL101C, strain DUN1, stronger effect = lower value",0.929
same,normalized growth,"locus YDL185W, strain tfp1, stronger effect = lower value",0.996
same,normalized growth,"locus YDL192W, strain arf1, stronger effect = lower value",0.829 (active)
same,normalized growth,"locus YDR101C, strain arx1, stronger effect = lower value",0.973
same,normalized growth,"locus YDR150W, strain NUM1, stronger effect = lower value",0.78 (active)
same,normalized growth,"locus YDR162C, strain NBP2, stronger effect = lower value",0.444 (active)
same,normalized growth,"locus YDR318W, strain mcm21, stronger effect = lower value",0.886 (active)
same,normalized growth,"locus YDR388W, stronger effect = lower value",0.918 (active)
same,normalized growth,"locus YDR502C, strain sam2, stronger effect = lower value",0.948
same,normalized growth,"locus YER110C, stronger effect = lower value",1
same,normalized growth,"locus YER155C, strain BEM2, stronger effect = lower value",0.817 (active)
same,normalized growth,"locus YER167W, strain BCK2, stronger effect = lower value",0.871 (active)
same,normalized growth,"locus YGL078C, strain dbp3, stronger effect = lower value",0.975
same,normalized growth,"locus YGL086W, strain mad1, stronger effect = lower value",0.794 (active)
same,normalized growth,"locus YGL248W, strain PDE1, stronger effect = lower value",0.847 (active)
same,normalized growth,"locus YGR135W, strain pre9, stronger effect = lower value",0.891 (active)
same,normalized growth,"locus YGR252W, strain gcn5, stronger effect = lower value",0.823
same,normalized growth,"locus YHR079C, strain IRE1 (second series), stronger effect = lower value",1
same,normalized growth,"locus YHR094C, strain hxt1, stronger effect = lower value",1.01
same,normalized growth,"locus YHR129C, strain ARP1, stronger effect = lower value",0.726 (active)
same,normalized growth,"locus YHR200W, strain rpn10, stronger effect = lower value",0.894 (active)
same,normalized growth,"locus YIL066C, strain RNR3, stronger effect = lower value",0.413 (active)
same,normalized growth,"locus YIL073C, strain SPO22, stronger effect = lower value",0.424 (active)
same,normalized growth,"locus YIL125W, strain kgd1, stronger effect = lower value",0.984
same,normalized growth,"locus YIR030C, strain dcg1, stronger effect = lower value",1
same,normalized growth,"locus YJL095W, strain BCK1, stronger effect = lower value",0.767 (active)
same,normalized growth,"locus YJL134W, strain LCB3, stronger effect = lower value",0.987
same,normalized growth,"locus YJL168C, strain set2, stronger effect = lower value",0.99
same,normalized growth,"locus YJL187C, strain SWE1 (second series), stronger effect = lower value",0.81 (active)
same,normalized growth,"locus YKL009W, strain mrt4, stronger effect = lower value",0.938
same,normalized growth,"locus YKL068W, stronger effect = lower value",0.996
same,normalized growth,"locus YKL085W, strain MDH1 (second series), stronger effect = lower value",0.978
same,normalized growth,"locus YKL085W, strain MDH1, stronger effect = lower value",0.978
same,normalized growth,"locus YKR001C, strain vps1, stronger effect = lower value",0.783 (active)
same,normalized growth,"locus YLR039C, strain RIC1, stronger effect = lower value",0.581 (active)
same,normalized growth,"locus YLR058C, strain SHM2, stronger effect = lower value",0.867 (active)
same,normalized growth,"locus YLR102C, strain apc9, stronger effect = lower value",1.01
same,normalized growth,"locus YLR262C, strain YPT6, stronger effect = lower value",0.544 (active)
same,normalized growth,"locus YLR268W, strain sec22, stronger effect = lower value",0.812 (active)
same,normalized growth,"locus YLR330W, strain CHS5, stronger effect = lower value",0.9 (active)
same,normalized growth,"locus YLR342W, strain FKS1 (second series), stronger effect = lower value",0.4 (active)
same,normalized growth,"locus YLR371W, strain rom2, stronger effect = lower value",0.799 (active)
same,normalized growth,"locus YLR418C, strain cdc73, stronger effect = lower value",0.51 (active)
same,normalized growth,"locus YML016C, strain PPZ1, stronger effect = lower value",0.873 (active)
same,normalized growth,"locus YML032C, strain rad52, stronger effect = lower value",0.954
same,normalized growth,"locus YML124C, strain tub3, stronger effect = lower value",1.02
same,normalized growth,"locus YMR078C, strain ctf18, stronger effect = lower value",0.984
same,normalized growth,"locus YMR223W, strain ubp8, stronger effect = lower value",0.891 (active)
same,normalized growth,"locus YMR263W, strain SAP30, stronger effect = lower value",0.92
same,normalized growth,"locus YMR307W, strain GAS1, stronger effect = lower value",0.428 (active)
same,normalized growth,"locus YNL067W, strain RPL9B, stronger effect = lower value",0.843 (active)
same,normalized growth,"locus YNL233W, strain BNI4, stronger effect = lower value",0.582 (active)
same,normalized growth,"locus YNL250W, strain rad50, stronger effect = lower value",1.03
same,normalized growth,"locus YNL271C, strain bni1, stronger effect = lower value",0.992
same,normalized growth,"locus YNL298W, strain CLA4, stronger effect = lower value",1
same,normalized growth,"locus YNL307C, strain MCK1, stronger effect = lower value",0.799 (active)
same,normalized growth,"locus YNR052C, strain pop2, stronger effect = lower value",0.93
same,normalized growth,"locus YOL006C, strain TOP1, stronger effect = lower value",0.275 (active)
same,normalized growth,"locus YOL012C, strain htz1",0.242
same,normalized growth,"locus YOL147C, strain pex11, stronger effect = lower value",0.943
same,normalized growth,"locus YOR061W, strain CKA2, stronger effect = lower value",0.78 (active)
same,normalized growth,"locus YOR069W, strain VPS5, stronger effect = lower value",0.873 (active)
same,normalized growth,"locus YOR136W, strain idh2, stronger effect = lower value",0.97
same,normalized growth,"locus YOR144C, strain elg1, stronger effect = lower value",0.983
same,normalized growth,"locus YOR184W, strain ser1, stronger effect = lower value",0.76 (active)
same,normalized growth,"locus YOR316C, strain cot1, stronger effect = lower value",0.986
same,normalized growth,"locus YPL055C, strain LGE1, stronger effect = lower value",0.451 (active)
same,normalized growth,"locus YPL241C, strain CIN2, stronger effect = lower value",0.952
same,normalized growth,"locus YPR119W, strain clb2, stronger effect = lower value",1.01
same,normalized growth,"locus YPR141C, strain kar3, stronger effect = lower value",1
same,normalized growth,"locus YPR163C, strain tif3, stronger effect = lower value",0.796 (active)
same,normalized growth,"locus YPR167C, strain met16, stronger effect = lower value",0.916 (active)
same,normalized growth,"strain wtn01, stronger effect = lower value",0.839 (active)
